Screens deposited in PubChem BioAssay by several laboratories.
RN4220 kill: kills Staphylococcus aureus RN4220; S. aureus RN4220 growth, OD600, 16 h; inhibition, % (no concentration beside the values); 0.33% of 330,000 active; in the data active means inhibition above about 85%
Mtb hypoxia inh: inhibitors of hypoxia-regulated fluorescent reporter in Mycobacterium tuberculosis; AID 1159583; fluorescence inhibition, % (no concentration beside the values); 0.1% of 300,000 active; M. tuberculosis hypoxia-regulated fluorescent reporter, fluorescence; in the data active means fluorescence inhibition mostly above about 23%, no sharp cut-off; inactive means mostly below about 17%
MazEF act: MazEF (E. coli) toxin RNase activation; FAM/BHQ RNA-DNA oligo cleavage fluorescence, 5 h; activation, % at 20 µM; AID 504720; P0AE70; 0.32% of 350,000 active; in the data active means activation above about 50%
Target sequence (P0AE70 whole entry, looked up): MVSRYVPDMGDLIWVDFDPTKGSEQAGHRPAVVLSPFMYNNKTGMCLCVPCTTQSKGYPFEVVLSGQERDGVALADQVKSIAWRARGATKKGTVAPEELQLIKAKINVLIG
TcdB GH inh: TcdB glycohydrolase inhibition | P18177 | TcdB glycohydrolase enzymatic assay, plate reader | inhibition, % at 9.99 µM | 0.24% of 350,000 active | AID 652162; in the data active means inhibition above about 10%
ugtP null kill: compounds lethal to S. aureus RN4220 ugtP deletion mutant | OD600 growth, 16 h | growth inhibition, % (no concentration beside the values) | 0.54% of 330,000 active; in the data active means growth inhibition above about 68%
PfHsp40 rescue: compounds rescuing yeast from Plasmodium falciparum HSP40 toxicity; growth rescue, % at 12.5 µM; 0.68% of 340,000 active; S. cerevisiae expressing PfHsp40, growth rescue, ATP luminescence; AID 504582; in the data active means growth rescue above about 28%, passing the limit was not always enough;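 further: yeast W303a lacking pdr1 and pdr3 grown in galactose medium; growth measured after three days at 30 °C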
Of the large screens only hits and unclear results are named; the others gave an inactive call. The list is not random: actives were taken first. Their share in the collection is about 1.3%.

O=C(CSc1nc2ccccc2c(=O)n1-c1ccc(Cl)cc1)NN=C/C=C/c1ccccc1[N+](=O)[O-]	none (no result: MazEF act, TcdB GH inh, PfHsp40 rescue)
O=C(CN1CCN(c2ccc(O)cc2)CC1)Nc1cc(S(=O)(=O)N2CCCCC2)ccc1Cl	none
O=S(=O)(N[C@@H]1C[C@H]2CC[C@@H]1C2)c1cccs1	none (no result: Mtb hypoxia inh, TcdB GH inh)
O=C(Nc1cccc(C(F)(F)F)c1)c1cccnc1N1CCN(c2ccccc2)CC1	ugtP null kill 92 (no result: TcdB GH inh)
Cc1ccsc1C=NNC(=S)NCCc1ccccc1	none (no result: MazEF act, TcdB GH inh, PfHsp40 rescue)
O=c1[nH]c(SCc2nc3c(cnn3-c3ccccc3)c(=O)[nH]2)nc2ccccc12	MazEF act 50 (no result: Mtb hypoxia inh, TcdB GH inh)
Cc1ccc(C=N/N=C2/NC(=O)C(CC(=O)Nc3ccccc3)S2)o1 (configuration not stated)	none (no result: MazEF act, TcdB GH inh, PfHsp40 rescue)
CC(=NNC(=O)Cc1ccc([N+](=O)[O-])cc1)c1cccnc1	none (no result: MazEF act, TcdB GH inh, PfHsp40 rescue)
CCOC(=O)CSc1nc2c(c(=O)n1-c1ccc(OC)cc1)SCC2	none
CSc1ccc(S(=O)(=O)NC2CC3CCC2C3)cc1 (configuration not stated)	PfHsp40 rescue 78
COc1ccc(C(CNC(=O)c2oc3ccc(OC)cc3c2C)N2CCCC2)cc1 (configuration not stated)	TcdB GH inh 12
CN(Cc1c(C(=O)NN=Cc2c(F)cccc2Cl)nnn1-c1nonc1N)c1ccccc1	none (no result: MazEF act, TcdB GH inh, PfHsp40 rescue)
O=C(NCCc1ccccc1)c1nc2ncccn2n1	none (no result: TcdB GH inh)
O=[N+]([O-])c1ccc(S(=O)(=O)c2ccccc2)nc1	PfHsp40 rescue 289 (no result: RN4220 kill, Mtb hypoxia inh, ugtP null kill)
Cc1[nH]n(-c2ccccc2)c(=O)c1C=NNc1nncc(-c2ccccc2)n1	RN4220 kill 96, ugtP null kill 98 (no result: MazEF act, TcdB GH inh, PfHsp40 rescue)
COC(=O)C(Cc1ccccc1)N(C)S(=O)(=O)c1cccc(S(=O)(=O)N(C)C(Cc2ccccc2)C(=O)OC)c1 (configuration not stated)	none (no result: MazEF act, TcdB GH inh, PfHsp40 rescue)
CC(C)=CCc1c(O)c(CC=C(C)C)c2c(c1O)C(=O)CC(c1ccc(O)cc1)O2 (configuration not stated)	none (no result: Mtb hypoxia inh)
C#CCNC(=O)C1=CC(C2CC2)CC(OCc2ccc(CO)cc2)O1 (configuration not stated)	none (no result: MazEF act, TcdB GH inh, PfHsp40 rescue)
COc1ccc(NC(=S)NC(=O)c2ccccc2Cl)cc1	none
Cc1ccc(NS(=O)(=O)c2ccc(NC(=O)c3cccs3)cc2)cc1	MazEF act 74 (no result: TcdB GH inh)
Cc1cc(NN=C2CC(C)CC(C)(C)C2)nc2ccccc12 (configuration not stated)	none (no result: MazEF act, TcdB GH inh, PfHsp40 rescue)
Cc1ccc2nc(-c3ccc4c(c3)OCCO4)cn2c1	TcdB GH inh 25.8 (no result: RN4220 kill, Mtb hypoxia inh, ugtP null kill)
CCOC(=O)c1c(N2C(=O)CC(Sc3ccccc3C(=O)O)C2=O)sc2c1CCCC2 (configuration not stated)	PfHsp40 rescue 41
COc1ccc(N2C(=O)C(Cl)=C(Nc3ccccc3O)C2=O)cc1	PfHsp40 rescue 82 (no result: TcdB GH inh)
CCOC(=O)/C=c1\s/c(=C\c2ccc3cc(OC)ccc3c2)c(=O)n1CC(=O)NCC1CCCO1 (configuration not stated)	MazEF act 170 (no result: RN4220 kill, Mtb hypoxia inh, TcdB GH inh, ugtP null kill)
CCNC(=O)C[C@H]1C=C[C@H](NS(=O)(=O)c2ccc(C)cc2)[C@@H](CO)O1	none (no result: RN4220 kill, Mtb hypoxia inh, MazEF act, ugtP null kill, PfHsp40 rescue)
COc1ccccc1C1CC(=O)Oc2cc(C)c(Br)c(C)c21 (configuration not stated)	ugtP null kill 86
COC(=O)c1ccc2cc(OC)cc([N+](=O)[O-])c2n1	PfHsp40 rescue 37 (no result: RN4220 kill, Mtb hypoxia inh, ugtP null kill)
C#CCOCCOCCOCCNc1nc(N2CCN(C(=O)C(Cc3ccc(O)cc3)n3cc(C(N)CC(C)C)nn3)CC2)nc(N2CCN(C(=O)C(CCCCN)n3cc(C(N)C(C)CC)nn3)CC2)n1 (configuration not stated)	none (no result: MazEF act, TcdB GH inh, PfHsp40 rescue)
COc1cc([N+](=O)[O-])c2nc(C=NNC(N)=S)ccc2c1	none (no result: RN4220 kill, Mtb hypoxia inh, ugtP null kill)
CON=C(C(=O)NC1C(=O)N2C(C(=O)O)=C(COC(C)=O)CSC12)c1csc(N)n1 (configuration not stated)	RN4220 kill 100, ugtP null kill 100 (not shown: Mtb hypoxia inh, MazEF act, TcdB GH inh, PfHsp40 rescue)
CN(C)C(=O)C[C@@H]1CC[C@H]2[C@@H](COc3ccc(NC(=O)C4CCCC4)cc3C(=O)N2C)O1	none (no result: RN4220 kill, Mtb hypoxia inh, MazEF act, ugtP null kill, PfHsp40 rescue)
Cc1ccc2nc(NCCc3ccc(Cl)cc3)c3nncn3c2c1	MazEF act 80
CC1(C)S[C@@H]2[C@H](NC(=O)Cc3ccccc3)C(=O)N2[C@H]1C(=O)O	RN4220 kill 100, ugtP null kill 100
O=C(Nc1ccccc1)Nc1cc(Cl)cc(Cl)c1	none (no result: RN4220 kill, Mtb hypoxia inh, TcdB GH inh, ugtP null kill)
O=C(N/N=C/c1ccc([N+](=O)[O-])s1)c1ccccc1	PfHsp40 rescue 149.8 (no result: RN4220 kill, Mtb hypoxia inh, ugtP null kill)
COc1ccc(-c2cn3cc(C)ccc3n2)cc1OC	none (no result: TcdB GH inh)
CC(C)C(NC(=O)c1ccccc1)C(=O)OCC(=O)C=C1N(C)c2ccccc2C1(C)C (configuration not stated)	none (no result: MazEF act, TcdB GH inh, PfHsp40 rescue)
CC(CC(=O)Nc1ccc(C)c(Cl)c1)=NNC(=O)c1ccccn1	none (no result: MazEF act, TcdB GH inh, PfHsp40 rescue)
Cc1cc(NC(=O)CCCN2C(=O)c3cccc4cccc(c34)C2=O)no1	TcdB GH inh 11.1
O=C(O)c1cc(-c2ccc(-c3c(-c4ccc5c(c4)OCO5)noc3-c3ccsc3)cc2)nc2ccccc12	RN4220 kill 96, ugtP null kill 94
Cc1[nH]n(-c2ccccc2)c(=O)c1/C=N/Nc1nncc(-c2ccccc2)n1	PfHsp40 rescue 262 (no result: RN4220 kill, Mtb hypoxia inh, ugtP null kill)
O=C(Nc1ccccc1)Nc1cc(OCC(F)(F)F)cc(OCC(F)(F)F)c1	RN4220 kill 90.4, ugtP null kill 93.8
O=[N+]([O-])c1ccc(/C=N/NC(=S)Nc2ccc(Cl)cc2Cl)s1	PfHsp40 rescue 240.1 (no result: RN4220 kill, Mtb hypoxia inh, ugtP null kill)
Cc1cc(/C=C2\SC(=S)N(C)C2=O)c(C)n1-c1ccc(O)cc1	PfHsp40 rescue 450.0
O=C(/C=C/c1ccc(F)cc1)NCCCN1CCN(CCCNC(=O)/C=C/c2ccc(F)cc2)CC1	PfHsp40 rescue 37
Cc1nnc(SCC2=C(C(=O)O)N3C(=O)C(NC(=O)C(C)n4nc(C(F)(F)F)cc4C)C3SC2)s1 (configuration not stated)	RN4220 kill 100, ugtP null kill 101 (not shown: Mtb hypoxia inh)
O=C(CC(c1ccccc1)c1ccccc1)Nc1ccc(O)cc1	TcdB GH inh 13.4
CC1CCCCC1Nc1nc2ccc(Cl)cc2n2cnnc12 (configuration not stated)	PfHsp40 rescue 27
COc1cccc(NC(=O)C/C(C)=N/NC(=O)c2ccccc2Cl)c1	PfHsp40 rescue 38.6 (no result: RN4220 kill, Mtb hypoxia inh, ugtP null kill)
NC(=NOC(=O)c1ccc2ccccc2c1)c1cccc([N+](=O)[O-])c1	none (no result: MazEF act, TcdB GH inh, PfHsp40 rescue)
CCN1C(=O)C2C(C1=O)C(c1ccc(Br)cc1)N1C(=O)c3ccccc3NC(=O)C21 (configuration not stated)	none (no result: MazEF act, TcdB GH inh, PfHsp40 rescue)
Clc1cccc(Cl)c1Cn1nnc(N2CCCC2)n1	Mtb hypoxia inh 36
COc1ccc2nc(NC3=NCCN3)sc2c1	PfHsp40 rescue 126 (no result: RN4220 kill, Mtb hypoxia inh, ugtP null kill)
C=CCn1c(SCc2csc(-c3ccc(C)cc3)n2)nnc1-c1ccccc1OC	ugtP null kill 90.1 (no result: TcdB GH inh)
CC(=O)C(Sc1nccc(-c2cccs2)n1)C(C)=O	TcdB GH inh 14.6
O=C(O)/C(=C\c1ccccc1OC(F)F)c1ccc(-c2ccccc2)cc1	none
C[C@@H]1CN([C@H](C)CO)S(=O)(=O)c2ccc(-c3cncnc3)cc2O[C@H]1CN(C)Cc1ccncc1	none (no result: RN4220 kill, Mtb hypoxia inh, MazEF act, ugtP null kill, PfHsp40 rescue)
CC1CN(C(=O)CCc2ccccc2)C(C)CN1C(=O)CCc1ccccc1 (configuration not stated)	PfHsp40 rescue 45 (no result: TcdB GH inh)
